Test results: PubChem BioAssay (EPA / NIEHS)
Inconclusive results are not listed. The source made the active and inactive calls. The calls were made as follows, unless noted: active = hit-call score of the fitted dose curve at least 0.9, where 1 is the maximum; inactive = score below 0.9.

Key:
[1] = read-out: Monokine induced gamma interferon (MIG), CXCL9 (gene 4283); assay: BSK_3C_MIG: BioMAP Diversity Plus: 3C Assay for Monokine induced gamma interferon (MIG) Biomarker Activity (AID 2283021); details: primary human endothelial cells (HUVEC); actives raise or lower the signal;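 as to AC50: MIG protein level measured by immunoassay in the treated endothelial cultures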
Procedure, shortened: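 ELISA measurement of MIG in human umbilical vein endothelial cells 24 h after treatment. Cytotoxicity tracked by SRB staining in parallel cultures; gain or loss of signal fitted relative to DMSO.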

[2] = BSK_3C_SRB: Viability Assessment in the BioMAP Diversity Plus: 3C Assay (AID 2283023); details: primary human endothelial cells (HUVEC);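 also: fitted both ways against DMSO so a hit may be signal rise or drop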
Procedure, shortened: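 Cells were dosed with chemical, cultured 24 h, fixed with 10% TCA, stained with 0.1% SRB and read at 560 nm. Human umbilical vein endothelium was used; DMSO served as negative control and baseline.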

[3] = read-out: Matrix Metallopeptidase 1 (MMP1), MMP1 (gene 4312); assay: BSK_BE3C_MMP1: BioMAP Diversity Plus: BE3C Assay for Matrix Metallopeptidase 1 (MMP1) Biomarker Activity (AID 2283024); details: primary human bronchial epithelial cells; actives raise or lower the signal
Procedure, shortened: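 ELISA measurement of MMP-1 after 24 h compound exposure of primary human bronchial epithelial cells. Changes in either direction fitted relative to DMSO; parallel SRB staining checked overt cytotoxicity.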

[4] = BSK_3C_Vis: BioMAP Diversity Plus: 3C Assay for Morphology Visualization (AID 2283025); details: primary human endothelial cells (HUVEC);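 also: fitted both ways so gain or loss versus DMSO counts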;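 as to AC50: light microscopy image of cell morphology used as background control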
Procedure, shortened: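 Light-microscopy visualization of HUVEC cultures at 24 h post-treatment, with DMSO as baseline for bidirectional fitting.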

[5] = read-out: Pselectin, SELP (gene 6403); assay: BSK_4H_Pselectin: BioMAP Diversity Plus: 4H Assay for Pselectin Biomarker Activity (AID 2283026); details: primary human endothelial cells (HUVEC); actives raise or lower the signal
Procedure, shortened: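 ELISA of surface P-selectin on HUVEC, 24 h after dosing, with parallel SRB staining (0.1% after 10% TCA fixation, 560 nm) for overt cytotoxicity. Activity fitted in both directions relative to DMSO.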

[6] = BSK_4H_SRB: Viability Assessment in the BioMAP Diversity Plus: 4H Assay (AID 2283027); details: primary human endothelial cells (HUVEC);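 also: cells exposed to compound for 24 h before staining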;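 as to AC50: curves fitted both ways versus DMSO so AC50 may be loss or gain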
Procedure, shortened: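 HUVEC, 24 h post-dose; 10% TCA fix, 0.1% SRB stain, A560 nm. Total protein = overt cytotoxicity, parallel to biomarker read. Bidirectional fit vs DMSO baseline.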

[7] = read-out: Thrombomodulin, THBD (gene 7056); assay: BSK_3C_Thrombomodulin: BioMAP Diversity Plus: 3C Assay for Thrombomodulin Biomarker Activity (AID 2283029); details: primary human endothelial cells (HUVEC); actives raise or lower the signal
Procedure, shortened: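 ELISA measurement of thrombomodulin on HUVEC surface 24 h after chemical dosing; activity fitted in both directions relative to DMSO vehicle.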

[8] = read-out: Urokinase-type plasminogen activator receptor (uPAR), PLAUR (gene 5329); assay: BSK_4H_uPAR: BioMAP Diversity Plus: 4H Assay for Urokinase-type plasminogen activator receptor (uPAR) Biomarker Activity (AID 2283030); details: primary human endothelial cells (HUVEC); actives raise or lower the signal
Procedure, shortened: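 Chemicals are dosed onto human vascular endothelial primary cells (umbilical vein). After 24 h, uPAR is read by ELISA. Gain or loss of signal is fitted relative to DMSO.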

[9] = read-out: Vascular endothelial growth factor receptor 2 (Homo sapiens) (UniProt P35968); assay: BSK_4H_VEGFRII: BioMAP Diversity Plus: 4H Assay for Vascular endothelial growth factor receptor 2 (VEGFR2) Biomarker Activity (AID 2283031); details: primary human endothelial cells (HUVEC); actives raise or lower the signal;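 as to AC50: cell-surface VEGFR2 protein level quantified by ELISA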
Procedure, shortened: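 VEGFRII levels on human vascular endothelial primary cells were determined by ELISA at 24 hours post-dosing, with gain- or loss-of-signal fitted against DMSO controls.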

[10] = read-out: Human Leukocyte Antigen - DR isotype (HLADR), HLA-DRA (gene 3122); assay: BSK_BE3C_HLADR: BioMAP Diversity Plus: BE3C Assay for Human Leukocyte Antigen - DR isotype (HLADR) Biomarker Activity (AID 2283032); details: primary human bronchial epithelial cells; actives raise or lower the signal
Procedure, shortened: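 Cell-surface HLA-DR ELISA readout at 24 h after dosing in the BE3C primary human lung bronchial epithelial system; gain or loss of signal against DMSO, with parallel sulforhodamine B staining of total protein for overt cytotoxicity.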

[11] = read-out: Vascular cell adhesion molecule 1 (VCAM1), VCAM1 (gene 7412); assay: BSK_4H_VCAM1: BioMAP Diversity Plus: 4H Assay for Vascular cell adhesion molecule 1 (VCAM1) Biomarker Activity (AID 2283033); details: primary human endothelial cells (HUVEC); actives raise or lower the signal;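 as to outcome: cell-surface VCAM-1 protein measured by ELISA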
Procedure, shortened: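 VCAM-1 ELISA read 24 h after chemical dosing of HUVEC in the BioMAP 4H system, with gain or loss of signal fitted relative to DMSO. Parallel SRB staining (560 nm) checked overt cytotoxicity.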

[12] = read-out: Interferon-gamma inducible Protein 10 (IP10), CXCL10 (gene 3627); assay: BSK_BE3C_IP10: BioMAP Diversity Plus: BE3C Assay for Interferon-gamma inducible Protein 10 (IP10) Biomarker Activity (AID 2283034); details: primary human bronchial epithelial cells; actives raise or lower the signal
Procedure, shortened: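 IP-10 quantified by ELISA in human primary bronchial epithelial cell cultures at 24 hours post-dosing. Gain or loss of signal fitted relative to DMSO; parallel SRB staining assessed overt cytotoxicity.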

[13] = read-out: Monokine induced gamma interferon (MIG), CXCL9 (gene 4283); assay: BSK_BE3C_MIG: BioMAP Diversity Plus: BE3C Assay for Monokine induced gamma interferon (MIG) Biomarker Activity (AID 2283035); details: primary human bronchial epithelial cells; actives raise or lower the signal;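 also: MIG protein measured by ELISA in BE3C cultures after 24 h of dosing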
Procedure, shortened: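 Dose cells (human primary bronchial epithelial), incubate 24 h, quantify MIG by ELISA, then fit concentration–response in both directions relative to DMSO control.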

[14] = read-out: Transforming growth factor beta 1 (TGFb1), TGFB1 (gene 7040); assay: BSK_BE3C_TGFb1: BioMAP Diversity Plus: BE3C Assay for Transforming growth factor beta 1 (TGFb1) Biomarker Activity (AID 2283036;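 also: TGF-b1 protein level measured by ELISA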); details: primary human bronchial epithelial cells; actives raise or lower the signal
Procedure, shortened: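 ELISA readout of TGF-b1 from human lung bronchial epithelial primary cells, taken 24 h post-treatment. Gain or loss of signal fitted relative to DMSO baseline, with parallel SRB staining for overt cytotoxicity.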

[15] = read-out: Plasminogen activator inhibitor-1 (PAI1), SERPINE1 (gene 5054); assay: BSK_BE3C_PAI1: BioMAP Diversity Plus: BE3C Assay for Plasminogen activator inhibitor-1 (PAI1) Biomarker Activity (AID 2283037); details: primary human bronchial epithelial cells; actives raise or lower the signal
Procedure, shortened: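 PAI-1 was measured by ELISA in human primary bronchial epithelial cultures 24 h after chemical dosing, with cytotoxicity checked by SRB total-protein staining in parallel cultures. Activity was fitted in both directions relative to DMSO.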

[16] = read-out: Urokinase-type plasminogen activator receptor (uPAR), PLAUR (gene 5329); assay: BSK_BE3C_uPAR: BioMAP Diversity Plus: BE3C Assay for Urokinase-type plasminogen activator receptor (uPAR) Biomarker Activity (AID 2283039); details: primary human bronchial epithelial cells; actives raise or lower the signal;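 also: cells exposed to compound for one day before measurement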
Procedure, shortened: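 uPAR levels were measured by ELISA after 24 h compound treatment of primary human bronchial epithelial cells, fitted in both directions relative to DMSO. Parallel SRB staining served as the cytotoxicity read-out.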

[17] = read-out: Interleukin-6 (IL6), IL6 (gene 3569); assay: BSK_CASM3C_IL6: BioMAP Diversity Plus: CASM3C Assay for Interleukin-6 (IL6) Biomarker Activity for (AID 2283040); details: primary human coronary artery smooth muscle cells; actives raise or lower the signal
[18] = read-out: urokinase plasminogen activator (uPA), PLAU (gene 5328); assay: BSK_BE3C_uPA: BioMAP Diversity Plus: BE3C Assay for urokinase plasminogen activator (uPA) Biomarker Activity (AID 2283038); details: primary human bronchial epithelial cells; actives raise or lower the signal;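 as to outcome: uPA protein level quantified by ELISA in cell cultures; uPA read one day after compound addition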
Procedure, shortened: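 Measured by ELISA: uPA from human primary bronchial epithelial cells 24 h after chemical treatment. Values derive from bidirectional curve fitting with DMSO serving as negative control. Total protein by SRB staining in parallel wells flagged overt cytotoxicity.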

[19] = molecular target: human Vitamin D Receptor (VDR), VDR (gene 7421) (UniProt P11473); assay: ATG_VDR_TRANS: Attagene TRANS-FACTORIAL HepG2 Assay for human Vitamin D Receptor (VDR) (AID 2283022; active = hit-call score of the fitted dose curve at least 0.9, where 1 is the maximum)
Procedure, shortened: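 Fluorescence of labelled reporter cDNA fragments, resolved by capillary electrophoresis, gives mRNA induction after 24 h treatment of HepG2 cells carrying transfected Gal4-fusion reporter units. Activity is fitted in the positive direction with DMSO as baseline.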

[20] = BSK_BE3C_SRB: Viability Assessment in the BioMAP Diversity Plus: BE3C Assay (AID 2283028); details: primary human bronchial epithelial cells
Procedure, shortened: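 Overt cytotoxicity was assessed as total protein in confluent human primary bronchial epithelial cultures 24 h after chemical addition, using 0.1% sulforhodamine B staining read at 560 nm.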

human Vitamin D Receptor (VDR), VDR (gene 7421), sequence (P11473 whole entry, looked up, the tested form may be a part): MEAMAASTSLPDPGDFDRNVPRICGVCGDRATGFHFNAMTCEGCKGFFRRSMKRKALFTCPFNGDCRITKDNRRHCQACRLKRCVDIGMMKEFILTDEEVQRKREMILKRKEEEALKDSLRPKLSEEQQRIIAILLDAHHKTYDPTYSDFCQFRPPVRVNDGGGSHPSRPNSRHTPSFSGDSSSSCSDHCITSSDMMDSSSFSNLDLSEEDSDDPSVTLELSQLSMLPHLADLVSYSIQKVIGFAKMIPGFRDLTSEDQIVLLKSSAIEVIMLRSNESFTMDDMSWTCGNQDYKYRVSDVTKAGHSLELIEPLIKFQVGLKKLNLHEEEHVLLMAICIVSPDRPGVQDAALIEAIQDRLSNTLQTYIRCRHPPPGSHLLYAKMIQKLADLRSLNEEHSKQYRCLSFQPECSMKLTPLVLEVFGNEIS

## Cc1ccccc1N
[1]
  outcome: inactive
[2]
  outcome: inactive
[3]
  outcome: inactive
[4]
  outcome: inactive
[5]
  outcome: inactive
[6]
  outcome: inactive
[7]
  outcome: inactive
[8]
  outcome: inactive
[9]
  outcome: inactive
[10]
  outcome: inactive
[11]
  outcome: inactive
[12]
  outcome: inactive
[13]
  outcome: inactive
[14]
  outcome: inactive
[15]
  outcome: inactive
[16]
  outcome: inactive
[17]
  outcome: inactive

## O=[N+]([O-])c1ccc(O)c([N+](=O)[O-])c1
[1]
  outcome: inactive
[2]
  outcome: inactive
[3]
  outcome: inactive
[4]
  outcome: inactive
[5]
  outcome: inactive
[6]
  outcome: inactive
[7]
  outcome: inactive
[8]
  outcome: inactive
[9]
  outcome: inactive
[10]
  outcome: inactive
[11]
  outcome: inactive
[12]
  AC50: 29.8 µM (active)
[13]
  outcome: inactive
[14]
  outcome: inactive
[15]
  AC50: 30.5 µM (active)
[18]
  outcome: inactive
[16]
  outcome: inactive
[17]
  outcome: inactive

## c1cc[c]([Hg][c]2ccccc2)cc1
[19]
  outcome: inactive

## ClC(Cl)=C(Cl)C(Cl)=C(Cl)Cl
[1]
  AC50: 36.5 µM (active)
[2]
  AC50: 34.4 µM (active)
[3]
  AC50: 20 µM (active)
[4]
  AC50: 37.5 µM (active)
[5]
  AC50: 33.6 µM (active)
[6]
  AC50: 34.2 µM (active)
[7]
  outcome: inactive
[8]
  AC50: 32.2 µM (active)
[9]
  AC50: 31.1 µM (active)
[10]
  AC50: 26.9 µM (active)
[11]
  AC50: 34.8 µM (active)
[12]
  AC50: 31.5 µM (active)
[13]
  outcome: inactive
[14]
  outcome: inactive
[15]
  AC50: 20 µM (active)
[18]
  AC50: 20 µM (active)
[16]
  outcome: inactive
[17]
  AC50: 3.97 µM (active)

## CCOP(=S)(OCC)SCSP(=S)(OCC)OCC
[1]
  outcome: inactive
[2]
  outcome: inactive
[3]
  outcome: inactive
[4]
  outcome: inactive
[5]
  outcome: inactive
[6]
  outcome: inactive
[20]
  outcome: inactive
[7]
  outcome: inactive
[8]
  outcome: inactive
[9]
  outcome: inactive
[10]
  outcome: inactive
[11]
  outcome: inactive
[12]
  outcome: inactive
[13]
  outcome: inactive
[14]
  outcome: inactive
[15]
  outcome: inactive
[18]
  outcome: inactive
[16]
  outcome: inactive
[17]
  outcome: inactive

## CC(C)c1cccc(C(C)C)c1O
[19]
  outcome: inactive

## O=C(O)CCC(F)(C(F)(F)F)C(F)(F)F
[1]
  outcome: inactive
[2]
  outcome: inactive
[3]
  outcome: inactive
[5]
  outcome: inactive
[6]
  outcome: inactive
[7]
  outcome: inactive
[8]
  outcome: inactive
[9]
  outcome: inactive
[10]
  outcome: inactive
[11]
  outcome: inactive
[12]
  outcome: inactive
[13]
  outcome: inactive
[15]
  outcome: inactive
[18]
  outcome: inactive
[16]
  outcome: inactive
[17]
  outcome: inactive

## Clc1nc(Cl)nc(Cl)n1
[19]
  outcome: inactive
